# Assay outcomes (PubChem)
# SK-BR-3 tox 24h: SK-BR-3 proliferation inhibitors; SK-BR-3 viability, CellTiter-Glo ATP luminescence, 24 h; hits give low values; viability, % at 10 µM; 0.47% of 41,000 active;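 active = viability at or below the median of all test compounds minus 3 SD, in both replicates if run twice, cut at about 45% in these data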;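 note: 100% = median untreated cell wells and 0% = median positive control drug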
# Jurkat tox 60K: reduces viability or proliferation of Jurkat cells | Jurkat E6.1 viability, ATP luminescence, 48 h | inhibition, % at 4 µM | 1.2% of 56,000 active;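 active = inhibition above the mean inhibition of all tested compounds plus 3 SD, cut at about 28% in these data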
# mHtt clearance: mutant huntingtin protein clearance; 0.42% of 47,000 active; inhibition, % at 1.5 µM; HeLa Exon1htt(103Q)mCFP, aggregate imaging; zero = plate's median compound well;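 active = inhibition of aggregate fluorescence above about 70%, also judged a hit by eye on the cell image, limit read from the data, passing the limit was not always enough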;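 note: cells exposed to compound for three days before fixation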
# MKP-1 inh: blocks human MKP-1 phosphatase activity; P28562; recombinant MKP-1, OMFP hydrolysis fluorescence; inhibition, %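 (compounds tested at a single concentration somewhere between 10 and 100 µM)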; 0.15% of 65,000 active; AID 374;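 active = inhibition above about 50%, limit read from the data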;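 note: 0% = DMSO max control wells and 100% = wells with enzyme stopped by NaOH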
# Cdc25B inh: human M-phase inducer phosphatase 2 inhibition. inhibition, %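 (compounds tested at 10 µM final in the well)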. 0.1% of 65,000 active. recombinant Cdc25B, OMFP fluorescence Ex485/Em525. AID 368; in the data active = inhibition above about 50%
# Target sequence (P30305 whole entry, looked up): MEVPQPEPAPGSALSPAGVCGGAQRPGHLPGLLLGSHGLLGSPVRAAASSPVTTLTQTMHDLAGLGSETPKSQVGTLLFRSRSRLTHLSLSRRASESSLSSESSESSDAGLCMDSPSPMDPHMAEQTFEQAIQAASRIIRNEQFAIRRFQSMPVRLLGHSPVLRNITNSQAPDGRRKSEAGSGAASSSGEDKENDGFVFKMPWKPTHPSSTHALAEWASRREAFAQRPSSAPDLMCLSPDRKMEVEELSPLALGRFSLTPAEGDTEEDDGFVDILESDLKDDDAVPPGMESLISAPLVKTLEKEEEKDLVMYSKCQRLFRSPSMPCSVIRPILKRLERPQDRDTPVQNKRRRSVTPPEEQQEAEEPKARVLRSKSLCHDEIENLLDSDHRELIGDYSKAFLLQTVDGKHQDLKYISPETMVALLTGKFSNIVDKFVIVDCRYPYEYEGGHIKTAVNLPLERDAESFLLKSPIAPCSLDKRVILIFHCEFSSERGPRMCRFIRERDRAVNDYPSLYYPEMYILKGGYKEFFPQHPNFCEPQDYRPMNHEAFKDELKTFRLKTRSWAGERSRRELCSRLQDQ
# Redox 05 DTT: redox cycling H2O2 generation, Cdc25B counter-screen; shares compounds with Cdc25B inh; cell-free redox cycling H2O2 generation, 0.5 mM DTT; EC50, µM; 50% of 30 active; AID 682; in the data active = EC50 below about 30 µM
# Redox H2O2 1DTT: redox cycling H2O2 generation, Cdc25B counter-screen; shares compounds with Cdc25B inh; cell-free redox cycling H2O2 generation, 1 mM DTT; EC50, µM; 30 tested, under 10 active; AID 683; in the data active = EC50 below about 50 µM
# Redox H2O2: redox cycling H2O2 generation, MKP probe counter-screen. shares compounds with MKP-1 inh. DTT, phenol red/HRP. EC50, µM. 60 tested, under 10 active; call rule not given here
# Active calls of the source: *; x = no result given. A selection: hits, their analogues and other compounds. The true share with any hit is near 1.6%.
SMILES,SK-BR-3 tox 24h,Jurkat tox 60K,mHtt clearance,MKP-1 inh,Cdc25B inh,others
Cc1c(C(=O)N2CCC3(CC2)OCCO3)sc2ncnc(N3CCN(c4ccccn4)CC3)c12,38*,-1,x,12,-6,
C=CCn1c(O)c(C(CC)=Nc2ccccc2NC(C)=O)c(=O)[nH]c1=O,117,-16,6,-29,8,
CCn1nc(-c2ccccc2)nc2c(=O)n(C)c(=O)nc1-2,38*,27,x,98*,101*,Redox 05 DTT=0.73*;Redox H2O2 1DTT=1.6*;Redox H2O2=14*
O=C(CN1C(=O)CN=C(c2ccccc2)c2ccccc21)NCc1ccco1,91,8,-8,0,15,
O=P(OCC(F)(F)C(F)F)(N1CCCCC1)N1CCCCC1,98,1,-36,6,-13,
CN1C(=O)C(=Cc2ccccc2Oc2ccc(Cl)cc2)C(=O)N(C)C1=O,x,x,82*,x,x,
COc1ccc(C2NCc3ccc4c(c3-n3cccc32)OCO4)cc1O (centres undefined),x,78*,-163,-11,-9,
CCOC(=O)C1SC2(C(F)F)CC1(O)c1c(c(OC)c3occc3c1OC)O2 (centres undefined),135,-2,x,2,-22,
C=CCn1c(O)c(C(CC)=NCCCO)c(=O)[nH]c1=O,44*,-7,24,-29,-1,
CCCCNC(=O)c1c(N)n(CCCOC)c2nc3ccccc3nc12,95,x,x,37,-3,Redox H2O2=>50
O=C(c1ccc2c(c1)ncn2C1CCCCC1)N1CCC2(CC1)OCCO2,82,54*,-1,4,-3,
CC[N+](C)(CC)CCCOC(=O)C(O)(c1ccccc1)C1CCCCC1 (centres undefined),x,x,10,x,x,
CCOc1ccccc1C1SCC(=O)Nc2c1c(=O)[nH]n2C(CC)CC (centres undefined),92,x,x,5,-8,
CCOP(=O)(C#CC(C)(C)C)C1(O)CCCCC1 (centres undefined),93,-2,x,-16,-10,
C=CCN(CC=C)Cc1c[nH]c2ccccc12,27*,-3,x,-10,-7,
COc1ccc(C2=NCC(=O)N(CC(=O)NCc3ccco3)c3sc4c(c32)CCCC4)cc1OC,67,1,-79,2,56*,
CCCCn1c(O)c(C(CC)=NCc2ccc3c(c2)OCO3)c(=O)[nH]c1=O,90,8,-9,-6,-23,
O=C(c1sc2ccccc2c1Cl)N1CCC2(CC1)OCCO2,92,4,-92,-1,-6,
CCn1c(O)c(C(c2ccccn2)c2c(O)n(CC)c(=S)[nH]c2=O)c(=O)[nH]c1=S,x,x,-67,x,x,
C=CCn1c(O)c(C(CC)=NCc2cc(OC)cc(OC)c2)c(=O)[nH]c1=O,34*,7,-32,-23,-15,
Cc1[nH]c2c(C(F)(F)F)cccc2c1CCN,x,53*,x,5,-17,
Cc1nnc(SCc2nc3ccccc3c(=O)n2-c2ccccc2Cl)n1N,112,3,72*,0,-5,
CC(C)CC12CN3CCN(CC(C3)C1O)C2 (centres undefined),x,-6,x,10,-13,
CC(=O)OC1C2CCCC1C(N1CCCC1)CC2 (centres undefined),x,-7,x,-1,-11,
